# Results taken from PubChem BioAssay (Tox21).
# Results filed as inconclusive are left out. Entries that show only a call come without a potency. Active and inactive are the calls of the source. Unless noted, calls follow the shape of the dose curve; as a rule, active = well fitted curve in the direction sought with a large enough effect in the repeat runs; inconclusive = weak or mixed curves; inactive = no such curve, though single readings can be large; an effect the other way counts as inactive or inconclusive.
# Key:
# [1] = biological target: Acetylcholinesterase (Homo sapiens) (UniProt P22303); assay: Acetylcholinesterase (AChE) small molecule antagonists: enzyme-based qHTS assay (AID 1347397; calls by dose curve; also: nearly all actives have a fitted effect of over 55% in size); conditions: Potency: AChE enzyme activity inhibition; outcome: AChE enzyme activity inhibition
# Acetylcholinesterase (Homo sapiens), sequence (P22303 whole entry, looked up): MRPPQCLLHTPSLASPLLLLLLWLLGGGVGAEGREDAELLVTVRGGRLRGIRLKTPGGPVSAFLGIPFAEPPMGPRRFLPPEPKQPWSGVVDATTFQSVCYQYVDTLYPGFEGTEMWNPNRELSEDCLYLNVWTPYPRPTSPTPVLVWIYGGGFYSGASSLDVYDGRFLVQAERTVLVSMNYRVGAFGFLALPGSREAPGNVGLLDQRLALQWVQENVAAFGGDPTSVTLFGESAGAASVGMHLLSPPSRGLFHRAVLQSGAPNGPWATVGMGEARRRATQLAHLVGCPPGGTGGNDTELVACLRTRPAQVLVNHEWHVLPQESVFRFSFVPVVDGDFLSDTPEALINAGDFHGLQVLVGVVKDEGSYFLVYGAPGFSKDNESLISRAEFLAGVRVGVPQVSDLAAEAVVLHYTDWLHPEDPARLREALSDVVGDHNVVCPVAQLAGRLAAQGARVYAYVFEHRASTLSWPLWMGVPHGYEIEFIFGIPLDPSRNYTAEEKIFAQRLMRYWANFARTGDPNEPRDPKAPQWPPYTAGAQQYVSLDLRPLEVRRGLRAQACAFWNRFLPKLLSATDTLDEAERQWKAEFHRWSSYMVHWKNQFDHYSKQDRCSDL
# How it was run: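 Compound or DMSO vehicle was pin-transferred onto recombinant human AChE (50 mU/mL as dispensed) and left 30 min at room temperature. Acetylthiocholine with DTNB then started the reaction, read colorimetrically 10 min later.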
# [2] = biological target: Acetylcholinesterase (Homo sapiens) (UniProt P22303); assay: Acetylcholinesterase (AChE) small molecule antagonists: fluorescence cell-based qHTS assay (AID 1347398; calls by dose curve; also: nearly all actives have a fitted effect of over 50% in size); conditions: Potency: AChE activity; outcome: AChE activity
# How it was run: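 Using neuroblastoma SH-SY5Y cells as the enzyme source, test chemicals are preincubated 30 min at 37 C; AChE-driven acetylthiocholine cleavage is then quantified by thiocholine-dependent Thiolite Green fluorescence after 40 min at room temperature.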
# [3] = biological target: Acetylcholinesterase (Homo sapiens) (UniProt P22303); assay: Acetylcholinesterase (AChE) small molecule antagonists: enzyme-based qHTS assay with human liver microsomes (AID 1347399; calls by dose curve; also: nearly all actives have a fitted effect of over 60% in size); conditions: Potency: qHTS inhibition; outcome: qHTS inhibition
# How it was run: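 Recombinant human AChE (50 mU/mL in the enzyme mix) and human liver microsomes (0.25 mg/mL final) were preincubated with compound and NADPH (0.25 mg/mL final) for 30 min at 37 C. Acetylthiocholine/DTNB was then added; thiocholine was read colorimetrically after 10 min at room temperature.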
# [4] = qHTS assay for small molecule agonists of the p53 signaling pathway (AID 651631; calls by dose curve; also: nearly all actives have a fitted effect of over 15% in size; also: potency is read from the fitted curve at half-maximal effect)
# How it was run: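 p53RE-bla HCT-116 cells; compounds 16 h, 37 °C; LiveBLAzer B/G FRET substrate 2 h RT; fluorescence intensity read-out, qHTS format.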
# [5] = qHTS assay for small molecules that induce genotoxicity in human embryonic kidney cells expressing luciferase-tagged ATAD5 (AID 651632); also: nearly all actives have a fitted effect of over 15% in size; also: potency is read from the fitted curve at half-maximal effect
# How it was run: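 Test compounds were delivered by pin tool onto HEK293T reporter cells (2,000/well) expressing ATAD5 fused to luciferase. After 16 hr at 37C, 5% CO2, Amplite was added for 30 min at room temperature and luminescence was measured.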
# [6] = qHTS assay for small molecules that induce genotoxicity in human embryonic kidney cells expressing luciferase-tagged ATAD5 - cell viability (AID 651634; calls by dose curve; also: nearly all actives have a fitted effect of over 25% in size; also: potency is read from the fitted curve at half-maximal effect)
# How it was run: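 Quantitative high-throughput format. HEK293T cells expressing ATAD5 fused to luciferase were plated at 2,000 cells/well and treated 15.5 hr with compound versus DMSO. Viability was determined by fluorescent live-cell protease substrate, 30 min at 37C.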
# [7] = qHTS assay for small molecule disruptors of the mitochondrial membrane potential - cell viability (AID 720634; calls by dose curve;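 also: human HepG2 liver cancer cells; series mostly up to about 83 µM; nearly all actives have a fitted effect of over 20% in size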)
# How it was run: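 Same-well counter-screen: following the MMP dye addition, CellTiter-Glo was added to 1 hr compound-treated HepG2 cells and luminescence read after 30 min at room temperature.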
# [8] = qHTS assay to test for compound auto fluorescence at 590 nm (red) in HepG2 cells (AID 720674)
# How it was run: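 Rose Bengal sodium served as the red fluorophore standard. HepG2 monolayers (overnight attachment, MEM with 10% FBS) were exposed to test compounds for 1 hr at 37 C and read at Ex 540/Em 590 nm.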
# [9] = qHTS assay to test for compound auto fluorescence at 535 nm (green) in HepG2 cells (AID 720675)
# [10] = qHTS assay to test for compound auto fluorescence at 590 nm (red) in HEK293 cells (AID 720679)
# How it was run: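 Intensity at 540nm excitation and 590nm emission is reported as Rose Bengal sodium-equivalent autofluorescence. Measurements followed overnight exposure (37C, 5% CO2) of HEK293 cells, 2,000 per well, to 23 nL compound.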
# [11] = qHTS assay to test for compound auto fluorescence at 535 nm (green) in HEK293 cells (AID 720680)
# [12] = qHTS assay to test for compound auto fluorescence at 460 nm (blue) in HEK293 cell free culture (AID 720681)
# How it was run: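 Test compounds were pinned into cell-free culture medium (DMEM with 10% FBS) and fluorescence was read directly at Ex/Em 405/460 nm. Signals were expressed as fluorescence equivalents of triamterene, with DMSO vehicle as control.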
# [13] = qHTS assay to test for compound auto fluorescence at 535 nm (green) in HEK293 cell free culture (AID 720682)
# How it was run: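 Cell-free medium (DMEM, 10% FBS) receives compound or DMSO by pintool. Plate read directly at Ex 485/Em 535 nm. Signal converted to fluorescein equivalency.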
# [14] = qHTS assay to test for compound auto fluorescence at 590 nm (red) in HEK293 cell free culture (AID 720683)
# How it was run: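 Tox21 10K library compounds were pinned into cell-free DMEM with 10% FBS and fluorescence was read at excitation 540 nm. Activity is expressed as Rose Bengal sodium equivalency.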
# [15] = qHTS assay to test for compound auto fluorescence at 590 nm (red) in HepG2 cell free culture (AID 720684)
# How it was run: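 Ex 540 / Em 590 nm read of compound in cell-free MEM (10% FBS). Rose Bengal sodium reference.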
# [16] = qHTS assay to test for compound auto fluorescence at 460 nm (blue) in HepG2 cell free culture (AID 720685)
# How it was run: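 Cell-free plates of MEM plus 10% FBS received 23 nL compound or DMSO vehicle; blue-channel (405/460 nm) intensity scored against triamterene as reference fluorophore.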
# [17] = qHTS assay to test for compound auto fluorescence at 535 nm (green) in HepG2 cell free culture (AID 720686)
# [18] = qHTS assay to test for compound auto fluorescence at 460 nm (blue) in HepG2 cells (AID 720687)
# How it was run: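 Cells (2,000/well in MEM with 10% FBS) attached overnight at 37 C, then were exposed to compound or DMSO for 1 hr at 37 C, 5% CO2. Fluorescence read at Ex/Em 405/460 nm, expressed as triamterene-equivalent signal.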
# [19] = biological target: Glucocorticoid receptor (Homo sapiens) (UniProt P04150); assay: qHTS assay to identify small molecule agonists of the glucocorticoid receptor (GR) signaling pathway (AID 720691; active = well fitted activation curve with a large enough effect in the signal ratio in the repeat runs, not every such curve was filed as active; the % refers to the signal ratio)
# Glucocorticoid receptor (Homo sapiens), sequence (P04150 whole entry, looked up): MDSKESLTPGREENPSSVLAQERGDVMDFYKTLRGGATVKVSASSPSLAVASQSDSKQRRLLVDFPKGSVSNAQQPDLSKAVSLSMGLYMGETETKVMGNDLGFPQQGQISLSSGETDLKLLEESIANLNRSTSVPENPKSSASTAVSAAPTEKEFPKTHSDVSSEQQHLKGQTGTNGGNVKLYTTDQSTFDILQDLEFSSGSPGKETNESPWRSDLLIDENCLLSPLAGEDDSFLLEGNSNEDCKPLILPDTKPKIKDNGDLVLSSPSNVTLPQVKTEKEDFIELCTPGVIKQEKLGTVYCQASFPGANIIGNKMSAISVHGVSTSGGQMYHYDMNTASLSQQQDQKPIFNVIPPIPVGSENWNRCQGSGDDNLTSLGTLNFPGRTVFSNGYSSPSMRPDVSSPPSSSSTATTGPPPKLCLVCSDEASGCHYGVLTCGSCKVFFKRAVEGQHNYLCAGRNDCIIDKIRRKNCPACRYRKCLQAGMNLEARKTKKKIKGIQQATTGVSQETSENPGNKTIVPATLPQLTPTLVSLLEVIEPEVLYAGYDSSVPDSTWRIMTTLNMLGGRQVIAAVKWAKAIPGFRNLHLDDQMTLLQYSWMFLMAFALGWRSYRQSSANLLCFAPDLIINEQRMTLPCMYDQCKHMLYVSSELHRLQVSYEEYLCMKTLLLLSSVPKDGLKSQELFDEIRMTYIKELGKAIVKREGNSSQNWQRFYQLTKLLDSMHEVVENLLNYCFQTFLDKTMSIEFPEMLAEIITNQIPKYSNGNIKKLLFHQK
# How it was run: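 A HeLa cervical cancer line expressing GR and a glucocorticoid response element-driven beta-lactamase gene is treated with compounds for 18 h; LiveBLAzer B/G FRET substrate is then applied and fluorescence read.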
# [20] = biological target: Glucocorticoid receptor (Homo sapiens) (UniProt P04150); assay: qHTS assay to identify small molecule antagonists of the glucocorticoid receptor (GR) signaling pathway (AID 720692; active = well fitted inhibition curve with a large enough effect in the signal ratio in the repeat runs, not every such curve was filed as active; the % refers to the signal ratio)
# How it was run: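 GRE-bla HeLa line, dex-stimulated (5 nM final). Compound exposure 18 h, 37 C. Beta-lactamase FRET read after 2 h RT substrate.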
# [21] = qHTS assay to identify small molecule antagonists of the glucocorticoid receptor (GR) signaling pathway - cell viability counter screen (AID 720693); also: nearly all actives have a fitted effect of over 55% in size
# [22] = qHTS assay for identifying genotoxic compounds that show differential cytotoxicity against isogenic chicken DT40 cell lines with known DNA damage response pathways - Rev3 mutant cell line (AID 743014); also: potency is read from the fitted curve at half-maximal effect; nearly all actives have a fitted effect of over 55% in size
# [23] = qHTS assay for identifying genotoxic compounds that show differential cytotoxicity against isogenic chicken DT40 cell lines with known DNA damage response pathways - Rad54/Ku70 mutant cell line (AID 743015); also: potency is read from the fitted curve at half-maximal effect; nearly all actives have a fitted effect of over 60% in size
# [24] = qHTS assay to identify small molecule antagonists of the androgen receptor (AR) signaling pathway - cell viability counter screen (AID 743033; also: nearly all actives have a fitted effect of over 45% in size)
# [25] = qHTS assay to identify small molecule antagonists of the thyroid receptor (TR) signaling pathway (AID 743065); also: potency is read from the fitted curve at half-maximal effect; nearly all actives have a fitted effect of over 55% in size
# How it was run: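 GH3.TRE-Luc rat pituitary cells carrying two TR response elements driving luciferase were plated for 4 h, given compound plus 1 nM T3 (final), and incubated 23.5 h at 37 C. ONE-Glo luminescence measured reporter inhibition; CellTiter-Fluor fluorescence tracked cytotoxicity.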
# [26] = system: thyroid hormone receptor (rat, GH3 cells); assay: qHTS assay to identify small molecule agonists of the thyroid receptor (TR) signaling pathway (AID 743066; calls by dose curve)
# [27] = qHTS assay to identify small molecule antagonists of the estrogen receptor alpha (ER-alpha) signaling pathway - cell viability counter screen (AID 743074; calls by dose curve;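 also: HEK293 cells carrying ER-alpha-UAS-bla reporter stimulated with 17beta-estradiol; nearly all actives have a fitted effect of over 45% in size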)
# Aromatase (Homo sapiens) = Aromatase (Homo sapiens) (UniProt P11511); assay: qHTS assay to identify aromatase inhibitors (AID 743083)
# Aromatase (Homo sapiens), sequence (P11511 whole entry, looked up): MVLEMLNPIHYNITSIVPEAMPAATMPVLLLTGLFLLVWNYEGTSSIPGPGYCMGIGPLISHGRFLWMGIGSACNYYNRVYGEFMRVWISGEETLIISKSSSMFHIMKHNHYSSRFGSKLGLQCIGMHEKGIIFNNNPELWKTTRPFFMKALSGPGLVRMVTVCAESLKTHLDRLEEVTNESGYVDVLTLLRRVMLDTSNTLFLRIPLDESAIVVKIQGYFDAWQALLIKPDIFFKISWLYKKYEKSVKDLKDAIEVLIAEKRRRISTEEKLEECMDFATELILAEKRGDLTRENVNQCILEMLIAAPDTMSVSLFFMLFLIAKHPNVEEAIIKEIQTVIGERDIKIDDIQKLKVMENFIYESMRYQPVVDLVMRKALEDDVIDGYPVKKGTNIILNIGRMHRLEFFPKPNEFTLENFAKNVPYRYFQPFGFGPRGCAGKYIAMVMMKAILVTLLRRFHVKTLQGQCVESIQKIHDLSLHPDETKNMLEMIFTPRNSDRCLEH
# [28] = qHTS assay to identify aromatase inhibitors - cell viability counter screen (AID 743084)
# [29] = biological target: Aryl hydrocarbon receptor (Homo sapiens) (UniProt P35869); assay: qHTS assay to identify small molecule that activate the aryl hydrocarbon receptor (AhR) signaling pathway (AID 743085);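 also: HG2L7.5c1 human HepG2 liver cells with stably integrated DRE-driven firefly reporter; series mostly up to about 70 µM; nearly all actives have a fitted effect of over 15% in size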
# Aryl hydrocarbon receptor (Homo sapiens), sequence (P35869 whole entry, looked up): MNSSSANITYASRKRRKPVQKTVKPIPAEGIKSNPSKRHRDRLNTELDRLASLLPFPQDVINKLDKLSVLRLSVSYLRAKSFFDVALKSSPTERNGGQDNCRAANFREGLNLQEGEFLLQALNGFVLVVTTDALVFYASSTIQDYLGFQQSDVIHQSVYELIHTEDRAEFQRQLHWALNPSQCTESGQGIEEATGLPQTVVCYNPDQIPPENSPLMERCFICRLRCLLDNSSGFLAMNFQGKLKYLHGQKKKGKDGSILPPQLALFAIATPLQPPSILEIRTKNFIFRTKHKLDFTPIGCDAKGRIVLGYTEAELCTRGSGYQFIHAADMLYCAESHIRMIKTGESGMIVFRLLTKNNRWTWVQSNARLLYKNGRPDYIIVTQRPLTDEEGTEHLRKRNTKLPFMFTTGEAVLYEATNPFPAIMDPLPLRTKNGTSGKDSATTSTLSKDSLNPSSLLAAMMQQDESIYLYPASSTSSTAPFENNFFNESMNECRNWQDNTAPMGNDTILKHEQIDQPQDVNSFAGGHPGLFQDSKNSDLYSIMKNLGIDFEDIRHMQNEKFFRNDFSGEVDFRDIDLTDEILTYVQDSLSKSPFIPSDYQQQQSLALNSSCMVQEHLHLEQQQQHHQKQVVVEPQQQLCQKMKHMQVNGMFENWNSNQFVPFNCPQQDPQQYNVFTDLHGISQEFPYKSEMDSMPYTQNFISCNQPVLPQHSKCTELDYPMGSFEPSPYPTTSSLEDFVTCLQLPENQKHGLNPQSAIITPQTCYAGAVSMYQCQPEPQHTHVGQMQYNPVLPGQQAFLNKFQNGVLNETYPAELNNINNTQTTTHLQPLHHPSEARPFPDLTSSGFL
# How it was run: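 Luminescence read-out: ONE-Glo reagent, 30 min at room temperature, in HG2L7.5c1 HepG2 reporter cells treated 24 h at 37C. Viability was measured beforehand by CellTiter-Fluor fluorescence after 30 min at 37C.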
# [30] = qHTS assay for small molecule agonists of the p53 signaling pathway - cell viability (AID 651633; calls by dose curve;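 also: p53RE-bla HCT reporter cells with a stable beta-lactamase p53 reporter; series mostly up to about 83 µM; nearly all actives have a fitted effect of over 30% in size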)
# How it was run: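 p53RE-bla cells, seeded at 4,000 per well and rested 5 h at 37 C/5% CO2, received compounds in DMSO for 16 h at 37 C. CellTiter-Glo was then added, and luminescence was read after 30 min at room temperature to gauge cytotoxicity.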
# [31] = qHTS assay for small molecule disruptors of the mitochondrial membrane potential (AID 720635); also: potency is read from the fitted curve at half-maximal effect
# How it was run: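 HepG2 cells (2,000/well) attached overnight at 37C, then took compound for 1 hr at 37C, 5% CO2. Mito-MPS dye was added for 30 min; fluorescence was read at 490/535 nm (monomers) and 540/590 nm (aggregates).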
# [32] = qHTS assay to test for compound auto fluorescence at 460 nm (blue) in HEK293 cells (AID 720678)
# How it was run: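 HEK293, 2,000 cells/well, 10% dialyzed FBS; attach 4-5 hr 37C; pin compound or DMSO; o/n 37C/5% CO2; fluorescence 405/460 nm; triamterene-equivalent units.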
# [33] = qHTS assay for identifying genotoxic compounds that show differential cytotoxicity against isogenic chicken DT40 cell lines with known DNA damage response pathways - wild type cell line (AID 743012); also: potency is read from the fitted curve at half-maximal effect; nearly all actives have a fitted effect of over 60% in size
# How it was run: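 300 wt DT40 cells/well; cpd (DMSO) pintool-transferred after ~0.5 h at 37 C/5% CO2; 40 h incubation; CellTiter-Glo added, 30 min RT; luminescence read.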
# [34] = qHTS assay to identify small molecule antagonists of the thyroid receptor (TR) signaling pathway - cell viability counter screen (AID 743064); also: potency is read from the fitted curve at half-maximal effect; nearly all actives have a fitted effect of over 50% in size
# How it was run: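 GH3.TRE-Luc cells, 4 h pre-plating; cpd + T3 1 nM final; 37 °C 23.5 h; CellTiter-Fluor 30 min; fluorescence read.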
# [35] = biological target: Estrogen receptor (Homo sapiens) (UniProt P03372); assay: qHTS assay to identify small molecule antagonists of the estrogen receptor alpha (ER-alpha) signaling pathway (AID 743069; active = well fitted curve in the direction sought with a large enough effect in the signal ratio in the repeat runs, not every such curve was filed as active; the % refers to the signal ratio)
# Estrogen receptor (Homo sapiens), sequence (P03372 whole entry, looked up): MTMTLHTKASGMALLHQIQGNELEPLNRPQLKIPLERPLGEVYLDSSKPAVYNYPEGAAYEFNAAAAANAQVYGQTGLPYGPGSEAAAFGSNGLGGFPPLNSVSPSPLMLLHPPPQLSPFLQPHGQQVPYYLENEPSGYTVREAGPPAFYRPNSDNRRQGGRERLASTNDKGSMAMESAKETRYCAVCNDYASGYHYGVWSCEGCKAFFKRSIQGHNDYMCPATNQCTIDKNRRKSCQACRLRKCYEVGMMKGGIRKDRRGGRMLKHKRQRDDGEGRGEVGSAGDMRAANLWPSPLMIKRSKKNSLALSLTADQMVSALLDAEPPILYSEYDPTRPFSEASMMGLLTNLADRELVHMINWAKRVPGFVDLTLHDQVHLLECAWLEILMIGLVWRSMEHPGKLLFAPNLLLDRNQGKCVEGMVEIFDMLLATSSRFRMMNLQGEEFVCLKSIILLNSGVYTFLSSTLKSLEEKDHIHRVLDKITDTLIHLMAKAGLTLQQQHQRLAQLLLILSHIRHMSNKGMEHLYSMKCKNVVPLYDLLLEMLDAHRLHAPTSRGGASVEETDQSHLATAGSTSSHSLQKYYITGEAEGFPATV
# How it was run: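 A 17beta-estradiol challenge was applied right after compound transfer to ER-alpha-UAS-bla HEK293 cells previously kept in charcoal-stripped serum. Plates stood 18 hr at 37C and 5% CO2; fluorescence was read following 2 hr FRET substrate loading at room temperature.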
# [36] = biological target: Estrogen receptor (Homo sapiens) (UniProt P03372); assay: qHTS assay to identify small molecule agonists of the estrogen receptor alpha (ER-alpha) signaling pathway using the BG1 cell line (AID 743079); also: nearly all actives have a fitted effect of over 20% in size
# [37] = qHTS assay to identify small molecule that activate the aryl hydrocarbon receptor (AhR) signaling pathway - cell viability counter screen (AID 743086); also: potency is read from the fitted curve at half-maximal effect; nearly all actives have a fitted effect of over 45% in size
# How it was run: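 HepG2-AhR-luc (HG2L7.5c1) cells, 4000/well, were preincubated 5 h at 37C, exposed to compound in qHTS format for 24 hr at 37C, then given CellTiter-Fluor for 30 min; viability was read as fluorescence in the reporter wells.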
smiles,measurement,setting,value
CCC(C)OC(=O)N1CCCCC1CCO (centres undefined),Potency,[1],inactive
same,Potency,[2],inactive
same,Potency,[3],inactive
CCc1cc(OC)c(C[C@@H](C)N)cc1OC,Potency,[4],inactive
same,Potency,[5],inactive
same,Potency,[6],inactive
same,Potency,[7],inactive
same,outcome,[8],inactive
same,Potency,[9],inactive
same,outcome,[10],inactive
same,Potency,[11],inactive
same,Potency,[12],inactive
same,Potency,[13],inactive
same,outcome,[14],inactive
same,outcome,[15],inactive
same,Potency,[16],inactive
same,Potency,[17],inactive
same,Potency,[18],inactive
same,Potency,[19],inactive
same,Potency,[20],inactive
same,Potency,[21],inactive
same,Potency,[22],63600 nM (active)
same,Potency,[23],71400 nM (active)
same,Potency,[24],inactive
same,Potency,[25],56700 nM (active)
same,Potency,[26],inactive
same,Potency,[27],inactive
same,Potency,Aromatase (Homo sapiens),inactive
same,Potency,[28],inactive
same,Potency,[29],inactive
COc1cc([C@@H]2c3cc4c(cc3[C@@H](O)[C@H]3COC(=O)[C@H]23)OCO4)cc(OC)c1O,Potency,[4],168 nM (active)
same,Potency,[5],1880 nM (active)
same,Potency,[30],inactive
same,Potency,[6],298 nM (active)
same,Potency,[7],inactive
same,Potency,[31],2110 nM (active)
same,outcome,[8],inactive
same,Potency,[9],inactive
same,Potency,[32],inactive
same,outcome,[10],inactive
same,Potency,[11],inactive
same,Potency,[12],inactive
same,Potency,[13],inactive
same,outcome,[14],inactive
same,outcome,[15],inactive
same,Potency,[16],inactive
same,Potency,[17],inactive
same,Potency,[18],inactive
same,Potency,[19],inactive
same,Potency,[21],inactive
same,Potency,[33],237 nM (active)
same,Potency,[22],266 nM (active)
same,Potency,[23],266 nM (active)
same,Potency,[34],10600 nM (active)
same,Potency,[25],266 nM (active)
same,Potency,[35],inactive
same,Potency,[27],inactive
same,Potency,[36],inactive
same,Potency,Aromatase (Homo sapiens),inactive
same,Potency,[28],inactive
same,Potency,[37],29800 nM (active)
Nc1ccc2cc(S(=O)(=O)O)cc(O)c2c1,Potency,[1],inactive
same,Potency,[2],inactive
same,Potency,[3],inactive
C=CC(C)(C)CC(=O)OC,Potency,[1],inactive
same,Potency,[2],inactive
same,Potency,[3],inactive
COc1ccc(/C(C)=C/C(=O)O)c(OC)c1,Potency,[1],inactive
same,Potency,[2],inactive
same,Potency,[3],inactive
CN(C)CCN(Cc1ccsc1)c1ccccn1,Potency,[1],inactive
same,Potency,[2],inactive
same,Potency,[3],inactive
CCN(CC)CCOC(=O)C(c1ccccc1)C1CCCCC1 (centres undefined),Potency,[1],inactive
same,Potency,[2],inactive
same,Potency,[3],inactive
CC(C)(C)NCC(O)COc1ccccc1OCC1CCCO1 (centres undefined),Potency,[1],inactive
same,Potency,[2],inactive
same,Potency,[3],inactive
